Source: PubChem
The list is not random: actives were taken first. Their share in the collection is about 3.8%.
NTMT1 inh: inhibitors of human N-terminal methyltransferase NTMT1. 59,000 compounds, 2.5% hits. Potency, µM (doses to about 114 µM), hits mostly inhibitors. NTMT1 MTase-Glo SAH luminescence, purified enzyme; note: nearly all actives have a fitted effect of over 65% in size
OvCa metastasis: ovarian cancer metastasis inhibition, 3D TME model; AID 1963576; 46,000 compounds, 0.1% hits; Potency, µM (top dose mostly 45.8 µM), actives largely listed as inhibitors; SKOV3ip1-GFP adhesion/invasion on 3D omental model, fluorescence; note: nearly all actives have a fitted effect of over 65% in size
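A 3D layer of primary human omental fibroblasts, mesothelial cells, fibronectin and collagen I, grown 48 hr, received SKOV3ip1-GFP cells in serum-free medium plus compounds at 0.36-46 umol/L. After 2 hr RT and 16 hr 37 C, fixed adherent GFP cells were counted; normalized to DMSO and tomatine.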
GPR32 ag: GPR32 (DRV1) agonism, beta-arrestin recruitment; O75388; CHO-K1 GPR32 beta-arrestin PathHunter luminescence, 90 min; zero percent set by DMSO-only wells; activation, % at 76.9 µM; 48,000 compounds, 2.5% hits; AID 1346428;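 active = activation of at least 60% and not above a set upper limit, about 1 call in 100 departs from these limits; inconclusive = activation of 40% to 60%, or above that upper limit; inactive = activation under 40%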
Target sequence (O75388 whole entry, looked up): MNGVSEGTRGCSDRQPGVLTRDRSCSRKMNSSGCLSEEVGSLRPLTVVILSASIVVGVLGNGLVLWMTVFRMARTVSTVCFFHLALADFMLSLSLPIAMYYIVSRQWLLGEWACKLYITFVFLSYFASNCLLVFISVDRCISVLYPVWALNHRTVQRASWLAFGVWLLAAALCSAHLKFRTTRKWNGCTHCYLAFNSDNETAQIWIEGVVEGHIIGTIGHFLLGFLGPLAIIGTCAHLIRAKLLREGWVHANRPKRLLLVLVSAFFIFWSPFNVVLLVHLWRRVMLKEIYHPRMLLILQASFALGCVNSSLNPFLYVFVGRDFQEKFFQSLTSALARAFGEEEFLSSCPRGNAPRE
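Beta-arrestin recruitment read-out: luminescence from complemented beta-Gal in CHO-K1 GPR32 PathHunter cells, measured 1 h after detection reagent at ambient temperature following 90 min compound exposure at 37 °C; DMSO served as basal (EC0) control.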
FH mod: Identification of activators of human fumarate hydratase by quantitative high-throughput screening; FH coupled MDH/diaphorase resazurin fluorescence, 15 min; 54,000 compounds, 0.22% hits; Potency, µM (doses to about 79.9 µM), hits mostly inhibitors; note: the screen sought activators but most active calls are inhibition curves; nearly all actives have a fitted effect of over 45% in size
DYRK1A inh-1: human DYRK1A kinase inhibition by ATP depletion readout; shares compounds with NTMT1 inh; recombinant DYRK1A, Kinase-Glo ATP depletion luminescence; Potency, µM (highest dose often 76.9 µM), hits mostly inhibitors; 100 compounds, 80% hits; AID 2705
CLK4 inh-1: inhibits human CLK4 kinase in Kinase-Glo confirmation | shares compounds with NTMT1 inh | recombinant Clk4, Kinase-Glo ATP luminescence, 4.5 h | Potency, µM (titrated, usually from 76.9 µM), actives largely listed as inhibitors | 90 compounds, 90% hits | AID 493204
CLK4 inh-2: blocks human CLK4 kinase in radiometric assay; AID 504421; Potency, µM, most hits filed as inhibitors; Reaction Biology kinase assay, 10 uM ATP; shares compounds with NTMT1 inh; 65 compounds, 100% hits; calls by dose curve
DYRK1A inh-2: blocks human DYRK1A kinase in radiometric assay; Reaction Biology kinase assay, 10 uM ATP; shares compounds with NTMT1 inh; Potency, µM, actives largely listed as inhibitors; 65 compounds, 90% hits;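 active = compounds that showed inhibition of Dyrk1a and received a fitted potency; inactive = compounds that showed no inhibition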
CLK2 inh: blocks human CLK2 kinase in radiometric assay | 65 compounds, 90% hits | shares compounds with NTMT1 inh | Reaction Biology kinase assay, 10 uM ATP | Potency, µM, actives largely listed as inhibitors;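 active = compound that inhibits Clk2 kinase in the dose series, with an IC50 potency reported; inactive = no inhibition seen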
CLK3 inh: blocks human CLK3 kinase activity | 65 compounds, 40% hits | Potency, µM, hits mostly inhibitors | shares compounds with NTMT1 inh | recombinant CLK3 kinase assay, 10 uM ATP;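 active = compounds that inhibited Clk3 enough in the ten-dose series to give a half-maximal potency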
DYRK1B RBC: inhibitors of human Dyrk1b kinase | shares compounds with NTMT1 inh | Recombinant Dyrk1b kinase assay, 10 uM ATP | Potency, µM, actives largely listed as inhibitors | 65 compounds, 80% hits;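 active = compounds whose dose response shows an inhibitor phenotype against the kinase Dyrk1b; inactive = compounds showing no inhibitor phenotype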
CLK1 inh: inhibitors of human CLK1 kinase; shares compounds with NTMT1 inh; 65 compounds, 90% hits; Potency, µM, usual class: inhibitors; recombinant Clk1 kinase assay, 10 uM ATP;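 active = compounds that block the splicing kinase Clk1 enough to give a fitted half-inhibition concentration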
NNMT counter: counter-screen for NTMT1 inhibitors: human NNMT inhibition; shares compounds with NTMT1 inh; NNMT MTase-Glo luminescence, SAH detection; Potency, µM (doses to about 57.1 µM), hits mostly inhibitors; 120 compounds, 10% hits; AID 1645878
Large screens that a line does not name were inactive (follow-up assays come after a bar, where shown). Unless noted, calls come from the whole dose curve; as a rule, active = well fitted curve in the direction sought with a large enough effect; inconclusive = small, poorly fitted or top-dose-only effect, or another doubt; inactive = no such curve, though single readings can be large; an effect the other way counts as inactive or inconclusive.

c1nc(N2CCNCC2)c2cc(-c3ccc4c(c3)OCO4)ccc2n1	NTMT1 inh inconclusive (no result: OvCa metastasis, GPR32 ag, FH mod) | CLK4 inh-1 0.58µM
COc1ccnc(NCc2ccc(O)c3ncccc23)c1	none (no result: OvCa metastasis, GPR32 ag, FH mod)
COc1cccc(-c2ccc3ncnc(NCc4cccs4)c3c2)c1	none (no result: OvCa metastasis, GPR32 ag, FH mod) | DYRK1A inh-1 7.3µM
O=C(O)c1ccc(-c2ccc3ncnc(NCC4CCCO4)c3c2)o1 (stereo not drawn)	none (no result: OvCa metastasis, GPR32 ag, FH mod) | CLK4 inh-1 0.82µM | CLK4 inh-2 3.4 | DYRK1A inh-2 30µM | CLK2 inh 20µM | CLK3 inh inactive | DYRK1B RBC 12µM | CLK1 inh 44µM
Fc1c(-c2ccc3ncnc(NCc4cccs4)c3c2)ccc2c1OCO2	NTMT1 inh inconclusive (no result: OvCa metastasis, GPR32 ag, FH mod) | DYRK1A inh-1 0.18µM | CLK4 inh-2 0.13 | DYRK1A inh-2 0.16µM | CLK2 inh 4.4µM | CLK3 inh 9.3µM | DYRK1B RBC 2.3µM | CLK1 inh 0.31µM
CN(C)CCCNc1ncnc2ccc(-c3ccc4c(c3)OCO4)cc12	NTMT1 inh inconclusive (no result: OvCa metastasis, GPR32 ag, FH mod) | CLK4 inh-1 1µM
Cc1ccccc1C(=O)Nc1nc2nc(-c3ccccc3)cc(=O)n2[nH]1	none
COc1ccc2cc3c(NC(=O)c4ccco4)nn(C)c3nc2c1	none (no result: OvCa metastasis, GPR32 ag) | NNMT counter inactive
c1nc(NCC2CCCCC2)c2cc(-c3ccc4c(c3)OCO4)ccc2n1	NTMT1 inh inconclusive (no result: OvCa metastasis, GPR32 ag, FH mod) | CLK4 inh-1 0.073µM | CLK4 inh-2 0.15 | DYRK1A inh-2 0.19µM | CLK2 inh 0.86µM | CLK3 inh 5.3µM | DYRK1B RBC 1.1µM | CLK1 inh 0.51µM
Cc1ccccc1-c1nc(CS(=O)(=O)CC(=O)Nc2cccc(C(F)(F)F)c2)c(C)o1	none
CCCOc1ccc(-c2nc3ccc(Br)cc3c(=O)o2)cc1	none
NCC(O)c1ccc(O)c(O)c1 (stereo not drawn)	none (no result: NTMT1 inh, OvCa metastasis)
Cc1ccc(-c2nc3n(n2)C(=O)CC(c2ccc(C)cc2)S3)cc1 (stereo not drawn)	none
